Assay results from publication PMC4336329 (PLoS ONE, 2015).
About 14,000 (4.5%) of roughly 310,000 compounds showed an effect of 50% or more. Effects have a minus sign here. The entries come from a sample that favours strong results as a whole.

Each molecule was assayed against human ether-à-go-go-related gene (hERG) potassium channel (human, UniProt Q12809) (assay: primary screen, population patch clamp on CHO cells stably expressing hERG; higher = less effect of the substance).
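Note: peak tail current of the secondary pulse compared with the same well before compound.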

human ether-à-go-go-related gene (hERG) potassium channel, sequence (Q12809 whole entry, looked up): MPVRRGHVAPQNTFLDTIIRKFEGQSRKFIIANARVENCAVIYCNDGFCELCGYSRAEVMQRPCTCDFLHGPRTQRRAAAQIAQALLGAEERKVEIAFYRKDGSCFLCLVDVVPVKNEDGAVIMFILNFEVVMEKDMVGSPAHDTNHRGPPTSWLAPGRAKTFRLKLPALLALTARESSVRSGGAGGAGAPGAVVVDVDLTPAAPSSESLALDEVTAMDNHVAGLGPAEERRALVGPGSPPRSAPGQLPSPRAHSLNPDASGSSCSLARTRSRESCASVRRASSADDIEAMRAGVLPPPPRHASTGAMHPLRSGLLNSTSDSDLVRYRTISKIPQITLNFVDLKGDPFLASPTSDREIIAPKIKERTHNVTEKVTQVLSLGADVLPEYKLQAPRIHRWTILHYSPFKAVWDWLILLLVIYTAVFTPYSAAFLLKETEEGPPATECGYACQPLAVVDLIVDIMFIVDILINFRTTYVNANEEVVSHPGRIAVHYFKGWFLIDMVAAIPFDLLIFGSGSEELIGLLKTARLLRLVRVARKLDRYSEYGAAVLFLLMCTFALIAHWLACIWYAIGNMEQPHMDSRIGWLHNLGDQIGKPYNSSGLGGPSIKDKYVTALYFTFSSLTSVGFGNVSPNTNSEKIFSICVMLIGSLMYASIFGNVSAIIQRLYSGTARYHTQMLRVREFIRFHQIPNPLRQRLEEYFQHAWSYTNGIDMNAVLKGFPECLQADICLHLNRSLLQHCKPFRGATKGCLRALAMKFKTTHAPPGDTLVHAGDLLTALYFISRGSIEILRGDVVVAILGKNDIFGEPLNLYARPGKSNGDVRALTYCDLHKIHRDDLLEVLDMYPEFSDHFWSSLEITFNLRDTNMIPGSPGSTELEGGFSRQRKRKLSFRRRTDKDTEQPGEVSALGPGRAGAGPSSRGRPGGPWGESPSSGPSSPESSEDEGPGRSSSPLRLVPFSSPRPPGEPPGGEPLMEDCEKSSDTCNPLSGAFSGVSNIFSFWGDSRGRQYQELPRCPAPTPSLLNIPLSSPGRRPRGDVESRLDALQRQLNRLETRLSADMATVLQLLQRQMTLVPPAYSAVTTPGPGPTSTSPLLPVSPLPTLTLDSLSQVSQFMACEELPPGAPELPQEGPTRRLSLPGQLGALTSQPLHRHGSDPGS

| SMILES | hERG current change (%, negative = inhibition) at 10uM [%] |
| --- | --- |
| O=S(=O)(c1ccccc1)N1CCN(C/C=C/c2ccccc2)CC1 | -22 |
| CCC(=O)N(CCc1ccccc1C)Cc1cc2cc3c(cc2[nH]c1=O)OCO3 | -3.05 |
| Cc1ccc(CNC(=O)c2ccc(C#CC(C)(C)O)s2)cc1 | -3.51 |
| COc1cccc(-n2nnnc2SCC(=O)NCc2ccco2)c1 | -2.06 |
| C=CCn1c(Oc2ccccc2F)nc2c1c(=O)n(C)c(=O)n2C | 2.59 |
| N=c1c2c(-c3ccccc3)c(-c3ccccc3)n(Cc3ccco3)c2ncn1Cc1ccccc1 | -69.3 |
| Cc1ccc(S(=O)(=O)Nc2cc(C)c(O)c(Sc3n[nH]c(C)n3)c2)cc1 | 2.79 |
| O=C(CN(Cc1ccccc1)C(=O)c1ccco1)NCc1ccc(F)cc1 | -31.6 |
| Cc1cc(C)n2nc(C(=O)OCCOc3cccc(Br)c3)nc2n1 | -21.6 |
| Cc1cccc(-c2noc(-c3ccc4c(c3)OCO4)n2)c1 | 7.53 |
| FC(F)(F)c1cccc(-c2nc3nc(Cl)c(Cl)nc3[nH]2)c1 | 30.4 |
| O=C(Cc1csc(NC(=O)Nc2ccc(Cl)cc2)n1)NCc1cccnc1 | -50.8 |
| COc1ccc([N+](=O)[O-])cc1C(=O)C(=O)c1ccccc1 | 8.56 |
| O=C(COc1ccc(Cl)cc1)N1CCCCCCC1 | -12.2 |
| O=C(COc1ncnc2ccccc12)Nc1ccc(Cl)c([N+](=O)[O-])c1 | -7.85 |
| Cc1ccc(CNC(=O)c2ccccc2N)cc1 | 5.16 |
| CC(C(=O)N1c2ccc(F)cc2CCC1C)N1C(=O)c2ccccc2C1=O (stereo not drawn) | 2.72 |
| CCCCCc1c(O)nc(SCCN(CC)CC)[nH]c1=O.Cl | 9.87 |
| COc1ccc(NC(=O)c2cccc3c2C(=O)N(CC2CCCO2)C3)cc1OC (stereo not drawn) | -17.9 |

| SMILES | hERG current change (%, negative = inhibition) at 10uM [%] |
| --- | --- |
| C/C(=N\OCc1ccc(C#N)cc1)c1ccc(S(=O)(=O)N(C)C)cc1 | -52.7 |
| Nc1nc(-c2ccco2)nn1C(=O)CCc1ccccc1 | -0.902 |
| O=C(c1cc(-c2ccc(Cl)cc2)n(-c2ccc(Cl)cc2)n1)N1CCOCC1 | -80.8 |
| CS(=O)(=O)c1ccc(Cl)c(NC(=O)COC(=O)c2ccc(-n3cnnn3)cc2)c1 | -7.82 |
| C/C(=N\OCc1ccc(C#N)cc1)c1ccccc1 | 12.1 |
| O=C(Cc1ncc(C(F)(F)F)cc1Cl)N1CCN(c2ccc(F)cc2)CC1 | -41.3 |
| Cl.Cn1c2c(c3ccccc31)CCN1CCC[C@]21c1ccccc1 | -60.7 |
| CCOc1ccc(N(C)Cc2cc(=O)oc3ccc(OCC)cc23)cc1 | -1.17 |
| C/C(CC(=O)Nc1ccc(N(C)C)cc1)=N\NC(=O)c1ccccn1 | 7.77 |
| CCc1nnc(NC(=O)CSc2ccc(-c3ccc(C)cc3)nn2)s1 | 9.49 |
| Cc1cc(-c2ccccc2)c(C#N)c(SCC(N)=O)n1 | -3.47 |
| COc1ccccc1-c1nnc(SCC(=O)NC2CCCCC2)o1 | -27.4 |
| Cc1ccc(CC(=O)N2CCN(C)CC2)cc1 | 18.1 |
| CCOC(=O)c1c(C)[nH]c(C)c1S(=O)(=O)N(C)CC(=O)Nc1ccccc1OC | -60 |
| Fc1ccc(CNCCc2ccccc2F)cc1 | -2.59 |
| CCc1ncc(CN2CCCC(C(=O)Nc3cccc(-c4cccc(C)c4)c3)C2)cn1 (stereo not drawn) | -48.8 |
| CCN(CC)S(=O)(=O)c1ccc2c(c1)nc(SCC(N)=O)n2-c1ccc(OC)cc1 | -77.7 |
| CN1CCN(C(=O)/C=C/c2ccc(C#N)cc2)CC1 | -54.3 |
| COc1ccc(/C=C(\C#N)C(=O)NCc2ccccc2)cc1 | 19.4 |

| SMILES | hERG current change (%, negative = inhibition) at 10uM [%] |
| --- | --- |
| COc1ccc(-n2c(SCC(=O)Nc3nccs3)nnc2-c2ccoc2C)cc1 | -80 |
| Cc1ccc(N2C(=O)CC(N3CCN(c4ccccn4)CC3)C2=O)cc1 (stereo not drawn) | -6.04 |
| O=C(Nc1cc(S(=O)(=O)N2CCOCC2)ccc1N1CCCC1)c1ccc(F)cc1 | -82.3 |
| Cc1cc(N2CCN(C)CC2)nc2ccc(NC(=S)N3CCOCC3)cc12 | -15.4 |
| Cc1nn(Cc2ccccc2)c(=O)n1N(C)c1ncc(C(F)(F)F)cc1Cl | -7.74 |
| O=C(Cc1ccc(-c2ccccc2)cc1)Nc1ccccc1 | 19.1 |
| O=C(Nc1cccc(NC(=O)c2ccccc2Cl)c1)c1ccc([N+](=O)[O-])o1 | -16.4 |
| N#Cc1cc2c(N)c(C(=O)Nc3ccccc3)sc2nc1N | 8.83 |
| CCOC(=O)CN1C(=N)N(c2nc(NC(C)C)nc(OC)n2)CC1=O | -13.1 |
| O=C(c1cccn2c(=O)c3ccccc3nc12)N1CCC2(CC1)OCCO2 | 5.98 |
| O=S(=O)(Cc1ccccc1)N1CCC(N2CCN(c3ccccc3)CC2)CC1 | -22.7 |
| CC1CCN(S(=O)(=O)c2cccc(C(=O)Nc3ccccc3)c2)CC1 | -9.3 |
| O=C(O)/C=C\c1cccc(-n2cnnn2)c1 | -1.3 |
| O=C(Nc1ccc(C(=O)N2CCN(c3ccccc3)CC2)cc1)C1=CSCCO1 | -39.8 |
| CCN1CCCC1CNC(=O)c1ccc(Sc2ccccc2Cl)c([N+](=O)[O-])c1 (stereo not drawn) | -64.1 |
| CC1CCCN(S(=O)(=O)c2csc(C(N)=O)c2)C1 (stereo not drawn) | 15.2 |
| Cn1sc(NC(=O)c2ccc(Cl)cc2)nc1=O | 7.93 |
| O=C(COC(=O)CCc1nc2ccccc2n1-c1ccccc1)Nc1ccc(N2CCCCC2)cc1 | 2.85 |
| CCOC(=O)N1CCN(c2c(N3CCN(c4ccc(F)cc4)CC3)c(=O)c2=O)CC1 | -73.4 |
